According to PubChem BioAssay:
Values without a mark were called inactive. Active and inactive are the calls of the source.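 Rule for the calls: active = inhibition above the hit cutoff set in the earlier primary screen (cut at about 27% in these data); inactive = the rest.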

target: Protein phosphatase methylesterase 1 (Homo sapiens) (UniProt Q9Y570); experiment: PME-1 inhibitor activity retest, confirmation, biochemical, fluorescence polarization, FP-Rh probe, triplicate (AID 2171); conditions: recombinant PME-1, FP-Rh probe fluorescence polarization; at 5.9 µM; active compounds read high;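 note: 0% = enzyme with DMSO and 100% = wells lacking PME-1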
Sequence (Q9Y570 whole entry, looked up): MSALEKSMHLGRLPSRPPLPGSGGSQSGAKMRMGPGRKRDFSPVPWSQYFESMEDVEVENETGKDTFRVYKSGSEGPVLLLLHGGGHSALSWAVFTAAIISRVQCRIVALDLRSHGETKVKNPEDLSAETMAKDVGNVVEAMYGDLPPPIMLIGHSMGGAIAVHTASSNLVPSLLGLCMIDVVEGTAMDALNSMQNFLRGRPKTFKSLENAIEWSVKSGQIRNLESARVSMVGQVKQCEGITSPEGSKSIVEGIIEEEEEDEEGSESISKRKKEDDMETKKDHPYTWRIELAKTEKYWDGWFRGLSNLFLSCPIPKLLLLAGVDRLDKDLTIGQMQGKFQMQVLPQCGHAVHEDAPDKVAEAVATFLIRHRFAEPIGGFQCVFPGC

Compound | inhibition
COc1ccc(NS(=O)(=O)c2ccc3oc(Nc4ccc5c(c4)OCCO5)nc3c2)cc1 | 12.1%
Oc1ccc(/C=N/Nc2ccnc3cc(Cl)ccc23)c(O)c1 | 19%
Cc1cc(N)ccc1N1CCCC1 | 7.13%
COC(=O)c1ccc(Sc2ccccc2NS(=O)(=O)c2ccc(C)cc2)nc1 | 25.9%
COc1cc2c(c(OC)c1OC)-c1ccc(NC(=O)c3ccc(F)cc3)c(=O)cc1[C@@H](NC(C)=O)CC2 | 0.65%
CC(=O)Nc1ccc(Nc2nc(C)c([N+](=O)[O-])c(Nc3ccccc3)n2)cc1 | 19.7%
COc1ccc2c(c1)cc(C(=O)N/N=C/c1c(O)c(C(=O)O)cc3ccccc13)n2C | 30% (active)
COc1ccc(-c2nc(NC(=O)c3[nH]c(C)c(C(C)=O)c3C)sc2C)cc1 | 55% (active)
Cc1[nH]c2ccccc2c1/C=C/c1nc2ccccc2c(=O)n1CCO | 68.3% (active)
Cc1ccc(NC(=O)COC(=O)c2cccc3c2C(=O)c2ccccc2C3=O)c(C)c1 | 91.2% (active)
Cc1cc(C)cc(NC(=S)NCCc2c[nH]c3ccccc23)c1 | 25.5%
Nc1cc(Cl)nc(N/N=C/c2c(O)ccc3ccccc23)n1 | 21.6%
Cc1ccc(Nc2nnc(SCC(=O)c3ccc(O)cc3O)s2)cc1 | 40.8% (active)
CCn1c(CSc2nnc(-c3cccnc3)n2-c2ccccc2C)nc2cc(C(=O)O)ccc21 | 82% (active)
CCCCn1c(/C=N/Nc2nc3ccccc3[nH]2)nc2ccccc21 | 61.3% (active)
Nc1c(C(=O)Nc2ccc(F)cc2)sc2nc(-c3ccco3)ccc12 | 49.6% (active)
CC(C)S(=O)(=O)c1csc(NC(=O)Nc2cccc([N+](=O)[O-])c2)c1Cl | -58.5%
CN(C)c1ccc(NC(=O)Nc2cccc(Cl)c2)cc1 | 19.8%
COC(=O)/C(=C(O)\C=C\c1ccccc1[N+](=O)[O-])c1nc2ccccc2[nH]1 | 21.9%
CCOC(=O)c1c2c3c(cccc3n(C)c1=O)C(=O)c1ccccc1-2 | 21%

Compound | inhibition
COc1ccc(NC(=S)NNc2ccc(S(=O)(=O)Nc3ccccc3C(=O)O)cc2[N+](=O)[O-])cc1 | 44.9% (active)
C=C(C)COc1ccc(-c2[nH]ncc2-c2ccc(OC)c(OC)c2)c(O)c1 | 22.1%
Cn1c2ccccc2c2cc(/C=N/NC(=O)c3ccc(O)cc3O)ccc21 | 23%
CCC(C)Nc1nc(N)c([N+](=O)[O-])c(Nc2cc(OC)ccc2OC)n1 (stereo not given) | 34.5% (active)
COC(=O)N1C(=O)[C@](c2ccccc2)(C(C)C)N1C(=O)OC | 23.3%
Cc1sc2ncnc(OCC(=O)N3CCN(S(=O)(=O)c4ccc(Cl)cc4)CC3)c2c1C | 11.1%
CCCSc1nnc(NC(=O)c2sc3nc(-c4cccs4)ccc3c2N)s1 | 37.4% (active)
N[C@H](CSCc1ccccc1)C(=O)Nc1ccc([N+](=O)[O-])cc1 | -1.96%
O=C(Nc1ccc(-c2csc(Nc3ccc(Cl)cc3)n2)cc1)c1cccc(C(F)(F)F)c1 | -1.3%
Cc1ccc(S(=O)(=O)/N=C2/C=C(Sc3ncn[nH]3)C(=O)c3ccccc32)cc1 | 54.4% (active)
O=c1[nH]n2c(=O)c3c([nH]c2c1N=Nc1cccc(C(F)(F)F)c1)CCCC3 | 60.6% (active)
O=C1CN(C(=O)c2cc3ccccc3oc2=O)C(c2ccccc2)c2cc(F)ccc2N1 (stereo not given) | 18.1%
O=C1Nc2ccccc2/C1=N\N=C\C1=C(N2CCOCC2)C(=C\c2ccccc2)/CC1 | 24%
COc1cc(/C=N/NC(=S)Nc2cccc(S(=O)(=O)N(C)C)c2)ccc1O | 14.1%
Oc1ccc(N=Cc2ccc(-c3cccs3)s2)cc1 | 23.3%
C/C(=N\Nc1cccc([N+](=O)[O-])c1)c1ccccc1O | 39.4% (active)
COc1ccccc1NS(=O)(=O)c1cccc(-n2c(O)c(C=Nc3ccccc3C(=O)O)c3ccccc3c2=O)c1 | 85.7% (active)
N#CCC(=O)c1ccccc1Oc1ccc(Cl)cc1 | 13.4%
CCn1cc(C(=O)NCCCN2CCCC(C)C2)c(=O)c2cc(S(=O)(=O)N(C)C3CCCCC3)ccc21 (stereo not given) | 45.2% (active)
O=C(O)c1ccc(N/N=C/c2ccc(OC(=O)c3cccc(Cl)c3)cc2)cc1 | 37% (active)
